Bioassay records deposited in PubChem BioAssay by National Center for Advancing Translational Sciences (NCATS).
L3MBTL1 block: blocks human L3MBTL1. Q9Y468. AlphaScreen L3MBTL1–H3K9me1 peptide binding. Potency, µM (doses to about 57.1 µM), for inactives: at the top dose activity, negative = inhibition, actives largely listed as inhibitors. 0.66% of 230,000 active. AID 485360; note: % is set by controls: 0 for no effect and ±100 for the full control effect; nearly all actives have a fitted effect of over 60% in size
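L3MBTL1 50 nM + b-AHA-H3(1-15)K9me1 75 nM, 30 min RT; compound added, 30 min RT; streptavidin donor/Ni-chelate acceptor beads 10 ug/mL each final, 30 min RT dark; AlphaScreen read.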
G9a block: inhibitors of human histone lysine methyltransferase G9a | Q96KQ7 | G9a H3K9 monomethylation, AlphaScreen, 2 h | Potency, µM (highest dose often 102 µM), inactives show at the highest dose activity, negative = inhibition, actives largely listed as inhibitors | 8.8% of 350,000 active | AID 504332; note: % is set by controls: 0 for no effect and ±100 for the full control effect; nearly all actives have a fitted effect of over 75% in size
Target sequence (Q96KQ7 913-1193 limits assumed): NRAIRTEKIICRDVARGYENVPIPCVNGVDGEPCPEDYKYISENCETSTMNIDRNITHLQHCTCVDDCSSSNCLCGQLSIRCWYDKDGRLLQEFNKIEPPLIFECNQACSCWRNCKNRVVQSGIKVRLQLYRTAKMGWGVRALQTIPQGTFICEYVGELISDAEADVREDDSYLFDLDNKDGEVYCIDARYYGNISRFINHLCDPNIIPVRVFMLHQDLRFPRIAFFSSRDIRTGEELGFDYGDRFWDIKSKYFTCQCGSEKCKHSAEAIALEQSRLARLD
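AlphaScreen read-out: biotin-H3K9 peptide (500 nM) methylation by 20 nM enzyme with 20 uM SAM, 2 h at room temperature after 15 min compound preincubation; anti-monomethyl H3K9 antibody plus donor/acceptor beads, 10 min dark.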
BAZ2B block: blocks human BAZ2B. AlphaScreen BAZ2B-H3K14Ac peptide displacement. AID 504333. 4.4% of 360,000 active. Potency, µM (top dose mostly 114 µM), inactives show at the highest dose activity change, negative = inhibition, actives largely listed as inhibitors; note: % is set by controls: 0 for no effect and ±100 for the full control effect; nearly all actives have a fitted effect of over 60% in size
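BAZ2B 50 nM plus b-H3(5-23)K14Ac 50 nM, PBS pH 7.4/0.01% Tween-20, 30 min RT; compound added (max 110 uM), 30 min RT; streptavidin donor/Ni-chelate acceptor beads 10 ug/mL final, 20 min dark; AlphaScreen read.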
HP1b chromo inh: HP1-beta chromodomain-methylated histone interaction inhibition. AlphaScreen HP1-beta / biotin-H3K9me3 peptide binding. 0.56% of 390,000 active. AID 540317. Potency, µM (top dose mostly 114 µM), for the others: at the highest dose activity change, negative = inhibition, hits mostly inhibitors; note: nearly all actives have a fitted effect of over 70% in size
Target sequence (P83916 whole entry, looked up): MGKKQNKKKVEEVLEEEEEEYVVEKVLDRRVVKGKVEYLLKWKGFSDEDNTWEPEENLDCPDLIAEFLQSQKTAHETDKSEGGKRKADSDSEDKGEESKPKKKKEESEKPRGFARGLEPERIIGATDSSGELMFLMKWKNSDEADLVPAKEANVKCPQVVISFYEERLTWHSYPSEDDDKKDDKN
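AlphaScreen: HP1-beta (50 nM) preformed 30 min with biotin-H3(1-18)K9me3 peptide (50 nM) in PBS pH 7.4, 0.01% Tween-20. Compound added for 30 min at RT, then streptavidin donor/nickel chelate acceptor beads (10 ug/mL) for 30 min.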
JMJD2A Tudor inh: inhibitors of human JMJD2A Tudor domain. 4.4% of 390,000 active. O75164. Potency, µM (titrated, usually from 114 µM), for the others: at the top dose activity change, negative = inhibition, actives largely listed as inhibitors. AlphaScreen JMJD2A-Tudor / H3K4me3 peptide binding. AID 504339; note: % is set by controls: 0 for no effect and ±100 for the full control effect; nearly all actives have a fitted effect of over 50% in size
Sfp PPTase inh: inhibitors of Bacillus subtilis Sfp phosphopantetheinyl transferase | Q9F4F7 | Biochemical Sfp PPTase activity, qHTS | Potency, µM, for inactives: largest response in the series, negative = inhibition, hits mostly inhibitors | 3.5% of 310,000 active;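 note: the enzyme is Sfp with the accession as filed and its product quenches rhodamine fluorescence; 0% = enzyme reaction without inhibitor and -100% = no enzyme wells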
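With Hepes-Na pH 7.6 buffer containing 10 mM MgCl2, Sfp (15 nM) modified BHQ-2-YbbR (12.5 uM) using rhodamine-CoA (5 uM). Two reads 30 minutes apart at 525/598 nm yielded each well's rate.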
The depositor's hits bear a star; u = inconclusive; x = not tested or not shown; ! = not active in a repeat; [ ] = another dose, or the depositor's remark. Most compounds without a hit are left out; they make up all but 12% or so of the library. Calls come from the whole dose curve; as a rule, active = well fitted curve in the direction sought with a large enough effect; inconclusive = small, poorly fitted or top-dose-only effect, or another doubt; inactive = no such curve, though single readings can be large; an effect the other way counts as inactive or inconclusive. Potency is the fitted concentration of half-maximal effect.

SMILES	L3MBTL1 block	G9a block	BAZ2B block	HP1b chromo inh	JMJD2A Tudor inh	Sfp PPTase inh
N#Cc1c(C(F)(F)F)cc(-c2cccs2)nc1SCc1ccccc1F	x	15%[59 µM]	13%	36%	18%	x
COc1ccc([C@@H](C)C(=O)c2ccc(O)cc2O)cc1	x	x	x	x	x	1%
c1ccc(C[n+]2csc3ccccc32)cc1	-12%	u	u	23%	u	18µM*
CC(C)(C)c1ccc(C(=O)Nc2nnc3n2CCS3)cc1	x	53%[59 µM]	2%	24%[57 µM]	-4%	x
CC(C)COc1ccc(C(=O)Nc2ncn[nH]2)cc1	41%	x	18%	21%	-18%	11%
S=C(Nc1ccc2nsnc2c1)N1CCCC1	25%	x	18%	28%	-1%	14µM*
Cc1c(Cl)cccc1-c1ccc(CNCc2ccccn2)o1	u	79µM*	25µM*	5%	u	u
O=C(Nc1ccc(F)cc1)c1nc(S(=O)(=O)Cc2ccccc2)ncc1Cl	x	x	-36%	22%	-35%	u
CCC(C)NC(=O)Cn1c(=O)n(Cc2ccc(C(=O)NCCCOC)cc2)c(=O)c2ccccc21 (stereo not given)	x	-2%[59 µM]	-7%	20%	-11%	x
COc1cc(OC)cc(C(=O)N2CCN(C3CCCCC3)CC2)c1	-4%	x	u	u	22µM*	-13%
O=C(O)C(Cc1ccccc1)N1C(=O)/C(=C/c2ccccc2)SC1=S (stereo not given)	-28%	u	u	-18%	u	-2%
Cc1nc(SCc2ccc(O)c([N+](=O)[O-])c2)c([N+](=O)[O-])[nH]1	-6%	x	u	u	22µM*	18µM*
CCOC(=O)c1c(NC(=O)CSc2ncn[nH]2)sc(C(C)=O)c1C	x	19%	56µM*	36%	-12%	18%
c1ccc(C2c3[nH]c4ccccc4c3CCN2Cc2cccn2-c2ccccn2)nc1 (stereo not given)	-23%	u	20µM*	-9%	u	-6%
CN(C1CCCCC1)S(=O)(=O)c1ccc2c(c1)c(=O)c(C(=O)N1CCN(c3ccccc3)CC1)cn2C	x	5%[59 µM]	x	53%	2%	x
O=C(NCCCn1ccnc1)c1cccc(S(=O)(=O)Nc2ccc(Br)cc2)c1	u	11µM*	-35%	20%	-27%	x
C=C1CCN(C(C(=O)NCc2ccc(Cl)c(Cl)c2)C(C)C)S(=O)(=O)c2ccccc21 (stereo not given)	x	x	x	33%	-3%	5%
COCCOc1ccc(C(F)(F)F)cc1NC(=O)CN1C(=O)NC(C)(c2ccc3c(c2)OCO3)C1=O (stereo not given)	30%	-8%[59 µM]	-2%	19%	-26%	x
CCOC(=O)c1c(NC(=O)c2ccccc2Br)sc2c1CCc1ccccc1-2	x	1.4µM*	9%	-4%	-13%	40µM*
CCC(C)(C)NC(=O)C(c1ccccc1Cl)N(C(=O)CCC(=O)Nc1cc(C)on1)C(C)(C)C (stereo not given)	x	-4%[59 µM]	-8%	0%	56µM*	1%
CCC(C)n1c(=N)c(S(=O)(=O)c2ccc(C)cc2)cc2c(=O)n3cc(C)ccc3nc21 (stereo not given)	x	2%[59 µM]	4%	41%	-8%	x
CCN(CC)c1ccc(NC(=O)c2ccccc2F)cc1S(=O)(=O)Nc1ccccc1OC	-7%	6.3µM*	-14%	u	u	14µM*
Cc1ccnc(NCc2ccccc2O)c1	-2%[2.29 µM]	9%[0.501 µM]	6%	29%	-10%	18%
Cc1nn2c(-c3cccc(NC(=O)CSc4nc5ccccc5o4)c3)nnc2c2ccccc12	-8%	16µM*	9%	3%	-28%	56µM*
